Pf apPOL block: Pf-apPOL DNA polymerase inhibition | Recombinant Pf-apPOL, molecular beacon fluorescence, 1.5 h | inhibition, % at 10 µM | 210,000 compounds, 0.25% hits | AID 1794808
mHTT-CaM PPI inh: disrupts binding of mutant huntingtin to calmodulin; P42858; AlphaScreen His-mHTT/GST-CaM binding, luminescence; 190,000 compounds, 3.6% hits; inhibition, % at 15 µM;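 also: 0% = both proteins with DMSO and 100% = one protein alone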
Target sequence (P42858 whole entry, looked up, stated change not applied): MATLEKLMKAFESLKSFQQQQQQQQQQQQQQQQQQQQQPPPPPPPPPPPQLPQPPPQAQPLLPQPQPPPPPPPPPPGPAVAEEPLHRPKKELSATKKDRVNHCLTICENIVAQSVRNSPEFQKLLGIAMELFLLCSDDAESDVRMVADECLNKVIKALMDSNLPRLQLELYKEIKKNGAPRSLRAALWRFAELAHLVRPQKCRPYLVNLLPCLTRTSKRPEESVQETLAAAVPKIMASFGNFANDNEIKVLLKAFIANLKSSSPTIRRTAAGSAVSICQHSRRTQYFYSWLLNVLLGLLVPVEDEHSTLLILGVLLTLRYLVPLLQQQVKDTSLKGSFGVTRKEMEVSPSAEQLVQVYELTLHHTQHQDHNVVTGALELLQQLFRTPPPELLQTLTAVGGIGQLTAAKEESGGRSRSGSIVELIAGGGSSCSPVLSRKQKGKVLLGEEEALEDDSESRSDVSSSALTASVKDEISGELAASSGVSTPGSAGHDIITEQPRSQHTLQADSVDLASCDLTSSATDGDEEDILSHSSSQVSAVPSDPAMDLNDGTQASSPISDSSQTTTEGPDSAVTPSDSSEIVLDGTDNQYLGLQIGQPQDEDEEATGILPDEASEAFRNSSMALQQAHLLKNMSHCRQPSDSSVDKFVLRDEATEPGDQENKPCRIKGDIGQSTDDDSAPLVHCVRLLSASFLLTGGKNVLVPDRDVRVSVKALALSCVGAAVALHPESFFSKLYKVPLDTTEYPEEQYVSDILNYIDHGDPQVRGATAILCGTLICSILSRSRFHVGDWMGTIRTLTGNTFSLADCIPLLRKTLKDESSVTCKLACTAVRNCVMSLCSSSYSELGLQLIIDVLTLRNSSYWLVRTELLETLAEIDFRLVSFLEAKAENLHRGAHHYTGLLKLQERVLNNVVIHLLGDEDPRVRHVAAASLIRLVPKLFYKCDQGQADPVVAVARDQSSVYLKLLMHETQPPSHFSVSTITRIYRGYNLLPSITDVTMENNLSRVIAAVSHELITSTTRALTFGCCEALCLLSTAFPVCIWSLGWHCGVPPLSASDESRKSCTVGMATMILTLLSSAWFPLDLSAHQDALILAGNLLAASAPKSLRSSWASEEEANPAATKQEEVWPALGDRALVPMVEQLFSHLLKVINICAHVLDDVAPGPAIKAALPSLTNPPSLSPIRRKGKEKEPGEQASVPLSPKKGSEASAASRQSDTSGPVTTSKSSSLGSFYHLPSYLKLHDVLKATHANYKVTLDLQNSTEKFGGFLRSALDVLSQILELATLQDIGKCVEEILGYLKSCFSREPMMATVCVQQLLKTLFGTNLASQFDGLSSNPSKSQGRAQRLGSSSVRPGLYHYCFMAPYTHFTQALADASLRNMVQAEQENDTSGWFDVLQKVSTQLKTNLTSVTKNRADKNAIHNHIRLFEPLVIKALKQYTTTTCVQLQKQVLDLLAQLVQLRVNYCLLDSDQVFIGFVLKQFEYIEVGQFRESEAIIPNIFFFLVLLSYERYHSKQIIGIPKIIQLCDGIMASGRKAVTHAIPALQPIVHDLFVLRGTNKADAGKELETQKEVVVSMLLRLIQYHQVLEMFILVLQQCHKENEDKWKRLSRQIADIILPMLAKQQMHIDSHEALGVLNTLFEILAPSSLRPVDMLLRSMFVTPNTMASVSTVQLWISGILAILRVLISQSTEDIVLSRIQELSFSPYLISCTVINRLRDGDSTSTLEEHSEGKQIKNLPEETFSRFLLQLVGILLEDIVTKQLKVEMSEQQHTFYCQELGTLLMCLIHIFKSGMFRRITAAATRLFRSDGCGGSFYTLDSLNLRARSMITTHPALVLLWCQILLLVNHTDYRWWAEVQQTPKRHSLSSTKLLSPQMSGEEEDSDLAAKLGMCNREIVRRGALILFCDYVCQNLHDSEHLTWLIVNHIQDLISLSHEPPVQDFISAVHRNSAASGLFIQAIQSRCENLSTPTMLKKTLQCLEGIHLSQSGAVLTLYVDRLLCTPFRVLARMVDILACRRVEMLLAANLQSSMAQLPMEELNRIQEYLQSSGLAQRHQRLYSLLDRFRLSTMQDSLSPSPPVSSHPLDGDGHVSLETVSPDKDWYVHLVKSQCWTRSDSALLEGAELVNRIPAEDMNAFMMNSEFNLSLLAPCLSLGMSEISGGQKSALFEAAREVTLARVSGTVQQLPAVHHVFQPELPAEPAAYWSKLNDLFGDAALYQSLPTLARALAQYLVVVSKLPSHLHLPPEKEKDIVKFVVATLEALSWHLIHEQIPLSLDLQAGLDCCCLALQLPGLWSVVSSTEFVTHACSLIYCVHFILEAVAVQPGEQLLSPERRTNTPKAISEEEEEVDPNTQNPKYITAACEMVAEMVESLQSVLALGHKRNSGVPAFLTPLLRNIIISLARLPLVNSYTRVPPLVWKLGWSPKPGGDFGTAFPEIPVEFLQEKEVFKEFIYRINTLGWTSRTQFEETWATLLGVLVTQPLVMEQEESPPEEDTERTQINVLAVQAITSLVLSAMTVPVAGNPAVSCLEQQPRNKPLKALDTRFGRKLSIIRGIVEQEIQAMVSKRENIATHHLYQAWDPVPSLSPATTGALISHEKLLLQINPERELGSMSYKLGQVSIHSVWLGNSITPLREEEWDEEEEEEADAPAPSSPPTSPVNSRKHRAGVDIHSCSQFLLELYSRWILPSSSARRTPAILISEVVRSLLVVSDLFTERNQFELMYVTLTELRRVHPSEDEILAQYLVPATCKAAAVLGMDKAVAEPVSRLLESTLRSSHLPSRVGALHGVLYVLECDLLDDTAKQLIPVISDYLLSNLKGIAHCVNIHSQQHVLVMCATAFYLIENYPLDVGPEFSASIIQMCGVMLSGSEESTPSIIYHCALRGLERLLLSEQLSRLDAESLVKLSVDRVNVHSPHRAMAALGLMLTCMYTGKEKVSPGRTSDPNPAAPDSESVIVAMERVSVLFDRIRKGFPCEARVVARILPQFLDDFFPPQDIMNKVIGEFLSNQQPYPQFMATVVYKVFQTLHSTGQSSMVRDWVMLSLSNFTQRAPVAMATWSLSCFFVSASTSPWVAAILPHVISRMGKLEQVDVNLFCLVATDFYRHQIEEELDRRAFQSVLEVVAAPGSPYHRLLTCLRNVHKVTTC
* marks the source's active call; other numbers are inactive results; x = no result shown; ! = a repeat was not active. Most compounds without a hit are left out; they make up all but 3.5% or so of the library. Rule as the data show it: active = inhibition above about 50%; inactive = the rest.

SMILES	Pf apPOL block	mHTT-CaM PPI inh
Cc1cc2c(C(C)C)c(O)c(O)c(C=O)c2c(O)c1-c1c(C)cc2c(C(C)C)c(O)c(O)c(C=O)c2c1O	88*!	x
COc1cccc(OC)c1OCC(O)CN1CCN(c2cccc(Cl)c2)CC1 (stereo not drawn)	1	53*
COCOCCn1cc(CN2CCS(=O)(=O)N(Cc3ccc(-c4ccc(F)cc4)cc3)C(CC(C)C)C2=O)nn1 (stereo not drawn)	-10	69*
CCOc1ccc(-c2noc(Cn3ccnc3)n2)cc1	-2	9
Cc1ccsc1C(=O)N1CCC(c2nc(C(=O)N3CCOCC3)c(C)o2)CC1	-2	6
Oc1c(C(Nc2ccccn2)c2ccc3c(c2)OCO3)ccc2cccnc12 (stereo not drawn)	-6	99*
O=C(Cn1nc(N2CCSCC2)c2ccccc2c1=O)Nc1ccccc1	-1	4
CC(C)(C)N=C1Nc2ncccc2NC12CCCN(C(=O)c1cc(-c3cccs3)[nH]n1)C2 (stereo not drawn)	-3	10
O=C(c1cccnc1SCc1ccccc1F)N1CCC2(CC1)OCCO2	-79	-9
O=C(Nc1nc(-c2ccc3c(c2)OCCO3)cs1)c1c(F)cccc1F	-1	3
CC1(C)CC(=O)C2=C(C1)N=C1c3ccccc3C(=O)C1C2c1ccc(O)c(O)c1 (stereo not drawn)	12	48
O=c1oc2cc([N+](=O)[O-])ccc2c2ccc([N+](=O)[O-])cc12	x	-6
O=C(NCCN1CCN(c2ccccc2F)CC1)C1(n2cccc2)CCCCC1	-9	24
CC(C)C(=O)Nc1ccc(Cl)cc1[N+](=O)[O-]	-5	4
O=c1cc(N2CCOCC2)[nH]n1-c1ccc([N+](=O)[O-])cc1	7	37
CCCCCOc1ccc(N=Cc2cc(OC)ccc2O)cc1	-1	14
Cc1ccc(N2CCN3c4ccccc4CC(C(=O)N4CCSCC4)C3C2)cc1 (stereo not drawn)	-1	58*
Cc1ccc(Cn2c(CN3CCC(C(=O)NCCN(C)C)CC3)cc3ccccc32)cc1	3	99*
Cc1cc(C(=O)Nc2cccc(-c3nc4ccccc4s3)c2)on1	54*	-2
CN(C)c1ccc(C2(c3ccc(N(C)C)cc3)OC(=O)c3ccccc32)cc1	1	86*
Cc1cccc(OC2CCN(C(=O)c3cccc(F)c3)CC2)c1	-1	-1
COc1ccccc1OCC(=O)Nc1ccc(C(C)=O)cc1	8	-4
O=C1CCCC2=C1C(c1ccc([N+](=O)[O-])cc1)C1C(=O)c3ccccc3C1=N2 (stereo not drawn)	17	26
COCCCNC(=O)CSc1nc2ccccc2c2nc(C)nn12	3	5
Cc1ccc([N+](=O)[O-])cc1NC(=O)c1cccc(S(=O)(=O)N2CCCCC2)c1	-4	0
SMILES	Pf apPOL block	mHTT-CaM PPI inh
Cc1ccc2[nH]c3nc(NN)nnc3c2c1	-6	47
COc1cccc(NC(=O)N2CCCC3(C2)Nc2ccccc2NC3=NC(C)(C)C)c1 (stereo not drawn)	2	12
CN(C)C(=O)c1cc2sc(Cl)cc2n1C	-4	2
c1ccc2c(c1)nnn2CCSCCn1nnc2ccccc21	5	1
CCn1cc2c3c(cccc31)CN(C(=O)NCc1cccc(OC)c1)CC2	5	6
O=C1C(=Cc2ccccc2Br)Oc2c1ccc(O)c2CN1CCN(CCO)CC1	-7	30
CSc1ccc(C2Oc3nc(SC)nnc3-c3ccccc3N2C(C)=O)cc1 (stereo not drawn)	-1	35
CSC1=N/C(=C/c2ccc(Br)cc2)C(=O)S1	6	7
Cc1cccc(NC(=O)N2CC3CCCN3c3ccccc32)c1C (stereo not drawn)	-3	30
OC(COCC1CC2CCC1C2)CN1CCN(C(c2ccccc2)c2ccccc2)CC1 (stereo not drawn)	2	62*
CCOC(=O)c1oc2ccccc2c1NC(=O)C12CC3CC(CC(C3)C1)C2	0	-5
O=S(=O)(Nc1ccc(OCc2ccccc2)cc1)c1cccs1	-1	11
COc1ccc(-c2nnc(-c3ccc(OC)cc3)nn2)cc1	-2	1
O=C1NC(=O)/C(=C\c2cc(Br)c(Sc3ccc(Cl)cc3)o2)N1	-3	26
O=C(O)CC(C(=O)O)n1nc(-c2ccccc2)cc1-c1ccccc1 (stereo not drawn)	96*	1
N#CCCn1c2c(c3ccccc31)CCCC2	-8	22
Nc1cc2[nH]c(=O)[nH]c2cc1N	x	13
Cc1cccc(CN2CCCn3nc(C(=O)Nc4ccc(F)cc4C)cc3C2=O)c1	74*	6
CC1(C)CC(=O)C2=C(C1)N(c1ccccc1)C(N)=C(C#N)C2c1ccc(Br)s1 (stereo not drawn)	-3	89*
O=C(C1CCN(c2ccc3ccccc3c2)C1=O)N1CCN(Cc2ccccc2)CC1 (stereo not drawn)	-1	54*
O=C(Nc1ccccc1)N1C(=O)C2(OCCO2)c2cc(Br)ccc21	-2	-8
COc1ccccc1CN1COc2ccc3c(c2C1)OC(=Cc1cc(OC)c(OC)c(OC)c1)C3=O	-17	8
COc1cccc(NC(=O)c2cc(Br)ccc2OC)c1	-1	-6
COCC(=O)N1CC(C(=O)N2CCOCC2)CCC1c1ccc(F)cc1 (stereo not drawn)	-3	-3
COc1ccc(NC(C)=O)cc1NC(=O)c1sc2nc(-c3ccccc3)cn2c1C	-3	52*
SMILES	Pf apPOL block	mHTT-CaM PPI inh
CS(=O)(=O)N1CCCC(C(=O)Nc2nnc(-c3ccno3)o2)C1 (stereo not drawn)	2	50*
O=[N+]([O-])c1ccc(O)c(C=Nc2ccc3c(c2)ncn3-c2ccccc2)c1	-7	-2
Cc1cc(O)c(C(C)C)cc1N=C1CSC(=O)N1	-6	53*
O=C(NCCn1nc(-c2cccs2)ccc1=O)C1c2ccccc2Oc2ccccc21	-7	-15
COc1ccc(CC(=O)N2CCc3c(c(C(=O)NCc4ccccc4)nn3C)C2)cc1	-7	61*
O=C(NCc1csc(-c2ccccc2)n1)C1CCN(C(=O)c2ccc(F)c(F)c2)CC1	3	14
COc1ccc(-n2nc3c(c2NC(=O)c2cccc(OC)c2)CSC3)cc1	-3	34
O=C(CC1CC1)NC1CCc2[nH]c3ccc(Cl)cc3c2C1 (stereo not drawn)	2	88*
O=C(NC1CCCCCC1)c1cccc(C2CCCN(C(=O)Nc3ccccc3)C2)c1 (stereo not drawn)	-6	23
Cc1noc(-c2ccc(=O)n(CC(=O)NC3CCc4ccccc43)c2)n1 (stereo not drawn)	-7	-7
O=C(NCCOc1ccc(-c2ccccn2)nn1)c1cccs1	-15	100*
O=C1C(=O)N(Cc2ccc(Cl)c(Cl)c2)c2ccc([N+](=O)[O-])cc21	2	91*
N#C/C(=C\c1c[nH]c2ccccc12)C(=O)Nc1cc([N+](=O)[O-])ccc1Cl	-4	7
Cc1cc(NC(=O)N2CCn3cccc3C2C(C)C)ccc1Br (stereo not drawn)	1	99*
Cc1ccc(N2COc3cc4c(cc3C2)OCO4)cc1C	-1	18

Screens deposited in PubChem BioAssay by University of Kansas High Throughput Screening Laboratory.
